Measured values as given in PubChem BioAssay AID1259318 (Sanford-Burnham Center for Chemical Genomics, 2017).
About 3,000 (0.81%) of roughly 370,000 compounds were called active. The entries come from a sample that favours actives as a whole. Unmarked numbers belong to inactive results.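 The calls were made as follows: active = activity above about 14% (limit read from the data; passing the limit was not always enough); inactive = the rest.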 Where a SMILES comes first, the peptide text is derived from it. Side-chain parts run from the residue outwards. [ ]: non-standard residue; d: D form. The star is where a group is joined. X1 = CCC(C)C(N)C1=NC(C(=O)*)CS1; Orn = NCCC[CH](N)C(=O)O

Each compound was assayed against Nuclear receptor subfamily 1 group D member 1 (Homo sapiens) (UniProt P20393) (assay: modulators of Rev-erb alpha DNA binding, primary screen, biochemical, FITC-DNA, fluorescence polarization, uHTS (AID 1259318;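 also: 0% = DMSO wells with 35 nM protein and 100% = DMSO wells with 750 nM protein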)). Conditions: Rev-erbα–FITC-DNA binding, 90 min, at 10 µM, active compounds read high.
Chain of Nuclear receptor subfamily 1 group D member 1 (Homo sapiens) (P20393 whole entry, looked up): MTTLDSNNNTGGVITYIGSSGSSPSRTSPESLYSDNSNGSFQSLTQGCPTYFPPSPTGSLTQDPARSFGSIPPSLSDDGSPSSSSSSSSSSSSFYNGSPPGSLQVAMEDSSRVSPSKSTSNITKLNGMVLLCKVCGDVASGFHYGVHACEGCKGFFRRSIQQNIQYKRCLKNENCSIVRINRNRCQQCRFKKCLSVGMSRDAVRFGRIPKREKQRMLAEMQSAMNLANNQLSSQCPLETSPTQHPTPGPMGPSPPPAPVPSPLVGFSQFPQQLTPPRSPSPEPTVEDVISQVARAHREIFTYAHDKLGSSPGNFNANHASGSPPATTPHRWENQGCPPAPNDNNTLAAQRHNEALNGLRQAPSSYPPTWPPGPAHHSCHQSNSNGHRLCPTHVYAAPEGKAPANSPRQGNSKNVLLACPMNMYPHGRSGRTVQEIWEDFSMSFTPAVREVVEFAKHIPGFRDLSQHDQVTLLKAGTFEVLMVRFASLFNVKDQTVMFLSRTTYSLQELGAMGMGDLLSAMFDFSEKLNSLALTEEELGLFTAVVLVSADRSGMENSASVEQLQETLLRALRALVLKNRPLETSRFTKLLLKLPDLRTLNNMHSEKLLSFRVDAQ

SMILES	activity
CN1C(=O)c2cccc3c(N)ccc(c23)C1=O	275% (active)
CCOC(=O)N1CCN(C(=O)COCc2cc(-c3ccc4c(c3)OCO4)on2)CC1	2.06%
O=C(/C=C/c1ccc(Cl)cc1)Nc1ccc(Br)cn1	-0.31%
CC(C)CN(C(=O)c1cccc(S(=O)(=O)N2CCCCC2)c1)C1CCS(=O)(=O)C1 (stereo not given)	5.44%
CCC(=O)c1c(CC)c2n3c1=CC[C@H]3CC(Br)C=2 (stereo not given in full)	2.99%
COc1cccc(-c2cc(CNC(=O)[C@@H](Cc3ccccc3)NC(=O)[C@H]3O[C@@H](n4cnc(C(N)=O)n4)[C@H](O)[C@@H]3O)no2)c1	3.31%
COc1ccc(Cn2ccc3ccc(-c4ccc5ccn(Cc6ccccc6C)c5c4)cc32)cc1	0.1%
COC(=O)Cn1c(=NC(=O)c2cc(OC)c(OC)c(OC)c2)sc2cc(OC)ccc21	23.3% (active)
O=C1CC2(CCCC2)Oc2ccc(Cl)cc21	1.88%
C[C@@H]1CN([C@@H](C)CO)C(=O)c2cccc(NC(=O)Nc3cccc4ccccc34)c2O[C@H]1CN(C)S(=O)(=O)c1ccccc1F	-2.31%
S=c1nccc(-c2cc(Cl)sc2Cl)[nH]1	20.9% (active)
COc1ccc(C)cc1Nc1nc(C)nc2c1oc1ccccc12	53.9% (active)
CN(C)S(=O)(=O)c1ccc(NC(=O)COC(=O)c2n[nH]c3ccccc23)cc1	1.34%
COc1ccc(CCNc2nc3ccc(C)cc3n3cnnc23)cc1OC	41.9% (active)
CCCCOc1ccc(N(CC(=O)NC(C)C)C(=O)CCC(=O)Nc2ccccn2)cc1	-9.8%
Cc1ccc(NS(=O)(=O)c2ccc3c(c2)NC(=O)CO3)cc1	1.74%
COCCNc1nc(-c2ccccc2)nc2c1oc1ccccc12	7.87%
CC1=CC[C@H](C(C)(C)O)CC1	1.53%
CCCCNc1c(-c2cccc(Sc3ccc(OC)cc3)c2)nc2ccccn12	-0.18%
C=CCNC(=S)/N=c1/ccccn1Cc1ccccc1	3.96%
Cn1c(=NC(=O)c2ccc3c(c2)OCCO3)sc2cc(S(C)(=O)=O)ccc21	22.9% (active)
COc1cc2c(cc1OC)[C@@H](Cc1cc(OC)c(OC)c(OC)c1)[N+](C)(CCCOC(=O)CC/C=C/CCC(=O)OCCC[N+]1(C)CCc3cc(OC)c(OC)cc3[C@H]1Cc1cc(OC)c(OC)c(OC)c1)CC2 (stereo not given in full)	4.74%

SMILES	activity
Cc1c(C=O)c2ccccn2c1C(=O)c1ccncc1	-1.4%
CCCCCn1nnnc1C1c2ccccc2C(=O)N1Cc1ccco1 (stereo not given)	17.3% (active)
O=C(Nc1ccccc1F)c1ccccc1-c1ccccc1	8.73%
Cc1ccc(C2=Nc3c(ccc4ccccc34)C(c3ccncc3)=NN2)cc1	3.5%
COc1cc(/C=C/C(=O)n2cnc3ccccc32)cc(OC)c1OC	11.5%
COc1ccc(-n2nc3c(N4CCC(C(=O)NCc5ccccc5)CC4)nnc(C)c3c2C)cc1	54.2% (active)
O=C(Nn1c(SCc2ccc([N+](=O)[O-])cc2)nc2ccccc2c1=O)c1ccc(F)cc1	0.27%
NC(=O)C1CCN(Cc2nc3c(Br)cc(Br)cc3c(=O)[nH]2)CC1	-0.27%
C=C(C)C1CC=C(C)/C(=N/NC(=O)CCCNc2cccc(C)c2)C1 (stereo not given)	-3.69%
CCC(C)C(N)C1=NC(C(=O)NC(CC(C)C)C(=O)NC(CCC(=O)O)C(=O)NC(C(=O)NCCCCC2NC(=O)C(CC(N)=O)NC(=O)C(CC(=O)O)NC(=O)C(Cc3cnc[nH]3)NC(=O)C(Cc3ccccc3)NC(=O)C(C(C)CC)NC(=O)C(CCCN)NC2=O)C(C)CC)CS1 (stereo not drawn) (cyclo(DNK([Ile-Glu-Leu-X1])[Orn]IFH); configuration not given here)	-1.28%
C[n+]1ccc(/C=C/c2c[nH]c3ccccc23)cc1	169% (active)
C[C@H]1O[C@@H](O[C@H]2[C@@H](O)C[C@H](O[C@H]3[C@@H](O)C[C@H](O[C@H]4CC[C@]5(C)C6C[C@@H](O)[C@]7(C)[C@@H](C8=CC(=O)OC8)CC[C@]7(O)C6CC[C@@H]5C4)O[C@@H]3C)O[C@@H]2C)C[C@H](O)[C@@H]1O (stereo not given in full)	2.73%
Cc1ccc2nc(SCc3nnc(-c4ccccc4[N+](=O)[O-])o3)c(C#N)cc2c1	-0.86%
NC(=O)CCCC1=NS(=O)(=O)c2ccccc2N1	-0.09%
Cc1cc(Br)cn2c(Cc3ccccc3C(F)(F)F)c(C3CCCCC3)nc12	-1.46%
CC(=O)C1=C(C)N(Cc2ccccc2)C(=S)NC1c1cccc(Br)c1 (stereo not given)	-3.28%
COc1ccc(-c2nn(C)c(=O)c3ccccc23)cc1CNC(=O)C1CCCCC1	-3.48%
CC(C)(C)NC(=O)C(c1cccnc1)N(C(=O)c1cnco1)c1ccc(C(C)(C)C)cc1 (stereo not given)	0.3%
NC(N)=Nc1nc2ccc(Br)cc2c(=O)[nH]1	20.6% (active)
COC(=O)[C@@]12C[C@@H](CC(=O)NCCCCc3ccccc3)C(=O)N(CCc3ccc(OC)c(OC)c3)C1=CCC(C)(C)C2	0.11%
COCCCNC(=O)C1CCC(CNS(=O)(=O)c2ccc(OC)cc2)CC1 (stereo not given)	-5.72%
COc1ccc(CNC(=O)C2CCN(C(=O)c3ccco3)CC2)cc1	-1.19%

SMILES	activity
CCN1CCN(C(=O)Cn2nc(C)n3c(cc4c(OC)cccc43)c2=O)CC1	-9.03%
Cc1ccc(NC(=O)c2cc(C)nn2-c2ccccc2)c(C)c1	2.36%
CCC(C)[C@H]1O[C@]2(CC[C@@H]1C)C[C@@H]1C[C@@H](C/C=C(\C)[C@@H](O[C@@H]3C[C@H](OC)[C@H](O[C@H]4C[C@H](OC)[C@@H](O)[C@H](C)O4)[C@H](C)O3)[C@@H](C)/C=C/C=C3\CO[C@@H]4[C@H](O)C(C)=C[C@@H](C(=O)O1)[C@]34O)O2 (stereo not given in full)	6.63%
O=C(COc1ncnc2c(Cl)cc(Cl)cc12)N1CCN(S(=O)(=O)c2ccccc2)CC1	25.2% (active)
COc1ccccc1CCNC(=O)C1CCN(c2nc(C)cc(C)n2)CC1	2.47%
COc1ccccc1NC(=O)c1c(Br)cnn1C	2.04%
Clc1ccc(Cl)c(Oc2ccc(Oc3nc(Cl)ccc3Cl)cc2)n1	-2%
C/C(=N\NC(N)=S)c1ccncc1	0.98%
CCCCCCCCCCCCCCCC(=O)O[C@@H]1[C@@H](O)[C@@H](O)C([C@H](NC(=O)[C@@H]2C[C@@H](CCC)CN2C)[C@H](C)Cl)O[C@@H]1SC (stereo not given in full)	-0.49%
CC(=O)C1=C(C)N(Cc2ccc(Cl)cc2)C(=S)NC1c1ccc(F)cc1 (stereo not given)	0.1%
CN(C)S(=O)(=O)c1ccc(N2CCCC2)c(C(=O)NCc2ccccc2)c1	5%
O=S1(=O)CC(N2CCN(Cc3ccccc3F)CC2)CN1Cc1cn(Cc2ccccc2)nn1 (stereo not given)	-7.27%
COc1ccc(CCNC(=O)CSc2nc3c([nH]2)c(=O)n(C)c(=O)n3C)cc1	-0.29%
CN(C)c1ccc(/C=C2\NC(=S)N(Cc3ccccc3)C2=O)cc1	40.1% (active)
O=C(NCc1ccc(Cl)cc1)c1cc(=O)nc2sc(-c3ccccc3)nn12	7.32%
C=CCn1c(=NC(=O)c2cccs2)sc2cc(NC(C)=O)ccc21	31.9% (active)
C=CCC1(CC=C)CCCN1C(=O)c1cc(COc2ccc(-n3cncn3)cc2)on1	3.62%
COc1ccc(C(=O)Nc2cccc(NC(=O)c3ccc(OC)cc3OC)n2)c(OC)c1	22.5% (active)
Cc1ccc(S(=O)(=O)NCC(=O)N2CCN(c3ccccn3)CC2)cc1	-1.9%
Cc1cc(Br)cn2c(Cc3cccc(F)c3)c(-c3cccc(Br)c3)nc12	8.77%
CC(NC(=O)C(C)(C)C)C(c1cccs1)N1CCN(Cc2ccccc2)CC1 (stereo not given)	-5.62%
CC(C)CCSc1ncnc2c1oc1nc3c(cc12)COC(C)(C)C3	0.04%

SMILES	activity
COc1cccc(NS(=O)(=O)c2ccc3[nH]cc(C(=O)NCCCOC(C)C)c(=O)c3c2)c1	5.55%
Cc1nc(N2CCN(c3ccccn3)CC2)c2c(C)c(C(=O)Nc3ccc(F)c(Cl)c3)sc2n1	32% (active)
O=C(COC(=O)c1ccccc1SCC(=O)NC1CCCCC1)NC1CCCCC1	70.3% (active)
CSCC[C@H](NC(=O)N1CCn2c1nc1ccccc12)C(=O)NC1CCCCC1	0.83%
COc1ccc(CNC(=O)CN2CCC(n3nnc4cc(F)ccc43)CC2)cc1	0.03%
COCCCNC(=O)Cn1cc(/C=C(\C#N)C(=O)N2CCN(c3ccccc3)CC2)c2ccccc21	1.28%
CCCOc1cc(C)c(S(=O)(=O)n2nnc3ccccc32)cc1C	-0.13%
Cc1ccc(-c2nc3c(C)cc(Br)cn3c2Cc2ccccc2)cc1	27% (active)
Cc1cc(Cl)ccc1NNC(=O)c1snnc1C	3.67%
COc1cc(OC)c2c(-c3cccc(-c4cccc(N)c4)c3)cc(=O)oc2c1	-9.12%
CCC(=O)Nc1ccc2c(c1)C(=O)N(C)[C@@H]1CC[C@@H](CC(=O)NCCc3ccccc3)O[C@H]1CO2	15.2%
O=C(C1CCN(S(=O)(=O)Cc2ccccc2)CC1)N1CCCc2ccccc21	-2.58%
COc1ccc(S(=O)(=O)N2CCSCC2)cc1	-4.2%
O=c1cc(Cl)c2ccccc2n1-c1ccccc1	-2.63%
CCOc1cc(-c2noc(CCC(=O)N3CCOCC3)n2)ccc1OC	-5.84%
CCc1ccc2c(c1)NC(=O)C2(C)Cc1ccc(OC(F)(F)F)cc1 (stereo not given)	4.7%
Cc1nc2cc(NC(=O)CSc3nc4c(C)cccc4cc3C#N)ccc2s1	95.7% (active)
COc1cccc(N2CCN(CC(=O)N(C)Cc3ccc(F)cc3)CC2)c1	-5.17%
COc1ccc(C(=O)CSc2nnnn2C)c(OC)c1	1.25%
